Among all 31,000 sequences or so, about 1,400 (4.5%) were called active.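 The calls were made as follows: active = median seed-adjusted z-score above 1 or below -1; inactive = the rest.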 The full list was thinned out, with actives kept by preference.

This experiment can be described thus: Novel Modifiers of Survival Motor Neuron (SMN) Protein: Gene Identification via Genome-wide siRNA Screen.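 Also: luminescence tracks full-length SMN protein made from the SMN2 reporter.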 As to conditions: HEK293T SMN2-luciferase reporter, siRNA knockdown, 72 h; actives lie on both sides. The gist of the method:
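siRNA screen, 10418 genes ×3 siRNAs; 1 pmol/well, lipid reverse transfection into HEK293T SMN2-luc reporter line. 72 h, 37 °C, 5% CO2; ONE-Glo readout. Data: neg-ctrl normalized, log10, MAD; hit = MAD >1.0 or < -1.0.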
In general terms: A reporter such as luciferase makes a cellular process visible.
In the case of CGCCGACUGUCAUGCUUCATT against FCN1, the median seed-adjusted z-score was 0.346 (inactive).

Take UUACCAUCGUGAAGAGAAATT against CLEC5A: the median seed-adjusted z-score was -1.07 (active).

Turning to GGACAAAGACUGGUACGUUTT against HTT, the median seed-adjusted z-score is -0.234 (inactive).

As for GGUAUUACUUUGCAAUCGATT against CACNA2D1, the median seed-adjusted z-score was -0.541 (inactive).

With GGAACAUUUUUGACGGAUUTT against SCN8A, the median seed-adjusted z-score is 0 (inactive).

With CACUGUUUCUUCACCGGCATT against ZDHHC22, the median seed-adjusted z-score was 0.00446 (inactive).

Consider CGUCUAUACUUACAAGCUUTT against SF3B3, for which the median seed-adjusted z-score was -2.53 (active).

In the case of GGACGGCUUUCUGCAAAGATT against GLRA2, the median seed-adjusted z-score was -0.927 (inactive).

In the case of GGAUCUUCGUGAAGUAUUUTT against TRA2A, the median seed-adjusted z-score was -0.187 (inactive).

In the case of GGAAUUCCAGUAACGAUGATT against RNF149, the median seed-adjusted z-score was -0.17 (inactive).

Take GGGCCGUGCUGAUUGAGAATT against GPX2: the median seed-adjusted z-score is -0.21 (inactive).

With GAACUAUGGUGCUACUGGATT against ZNF449, the median seed-adjusted z-score was 0.178 (inactive).

For GCUGGUACCCUGGAGGAAATT against GNRH2, the median seed-adjusted z-score was 1.13 (active).

As for CCAGGUGAAAUGUCAACUATT against HERC5, the median seed-adjusted z-score was -0.422 (inactive).

On to GCAUCAGCUUCGAUGAGUATT against S100A16, for which the median seed-adjusted z-score was 0.24 (inactive).

For the sequence GCAUAUGACUUGUAUUCCUTT against TFB2M, the median seed-adjusted z-score is 0.206 (inactive).

As for AAGACAUACCGACCUCUUATT against PPIL3, the median seed-adjusted z-score is 0.282 (inactive).

Turning to CAGUAGUGUUGGUAGACCATT against HADH, the median seed-adjusted z-score is 1.11 (active).

As for GGAGUUCGAUGAGACAACATT against FABP3, the median seed-adjusted z-score was -0.0786 (inactive).

Take AGAACAACCGGAUUCGAGATT against LRRC52: the median seed-adjusted z-score is 0.118 (inactive).

Take GAGCUAUAGUAAUUGCUCUTT against MIF4GD: the median seed-adjusted z-score is 0.373 (inactive).

For GAACUUUGAUGACGAGUGATT against RAD23A, the median seed-adjusted z-score was -1.13 (active).

On to GCUCUUUGCCGUUUCUAAUTT against SLC29A2, for which the median seed-adjusted z-score was -0.0569 (inactive).

ACCUGGUGGUGUCAACUCATT against PTOV1: the median seed-adjusted z-score was 0.115 (inactive).

Take GGUGGUAUCCUGUUCACAATT against TM9SF4: the median seed-adjusted z-score was -0.0191 (inactive).

CAACCACAAUGUUCGUAAATT against GBF1: the median seed-adjusted z-score is -0.162 (inactive).

Regarding CAAUAGUAAAGGGAUAUAATT against MED27, the median seed-adjusted z-score was -1.62 (active).

With GCCUGUUUCAAGACACUGATT against CRNN, the median seed-adjusted z-score is -0.0758 (inactive).

For CCAGGAGAAAUAUAAGUCATT against ZNF627, the median seed-adjusted z-score is 0.204 (inactive).

AGAACUUGAUGCUCCGAGATT against ITGA7: the median seed-adjusted z-score was 0.13 (inactive).

On to GACUCAUAUGGACCAGUUATT against ZNF460, for which the median seed-adjusted z-score was -0.302 (inactive).

Turning to GUUCAUCCCUUAUUCGACATT against ZNF215, the median seed-adjusted z-score is 0.485 (inactive).

For GGCUUUUAAGACUAAGGAATT against TRIM69, the median seed-adjusted z-score is 0.214 (inactive).

For the sequence GCAGAGCAAUGGGAGAGAATT against EPHB4, the median seed-adjusted z-score was -0.143 (inactive).

Take GGAUGCCCACUGUAUCAUATT against MYST2: the median seed-adjusted z-score is -1.46 (active).

For ACAAUACCCUCAGACUGAATT against NMUR1, the median seed-adjusted z-score is -0.265 (inactive).

Consider ACAGGCCUGUGAAACCCUATT against PEX5, for which the median seed-adjusted z-score is -0.0414 (inactive).

Take AGAUAAGGAUGAAUUGAUATT against KLRB1: the median seed-adjusted z-score is -0.44 (inactive).

For GUAUAGAUCUCUAUUUCUATT against COPZ1, the median seed-adjusted z-score was -1.02 (active).

Turning to CCAACAUCUGGAACGAAUATT against KCNT2, the median seed-adjusted z-score is 0.449 (inactive).

Turning to CCAUCCUGAUAAGAACCCATT against DNAJA1, the median seed-adjusted z-score is -0.00548 (inactive).

Regarding AGGUCUGGACGACAACUAUTT against MST1, the median seed-adjusted z-score was -1.47 (active).

Regarding GGCCUAUGCAAAAAGAGGATT against BAD, the median seed-adjusted z-score was 0 (inactive).

Take GGAUCGCCCUGUAUGCUGUTT against LRTM2: the median seed-adjusted z-score is 0.465 (inactive).

Regarding GGACCAUUUAGAGAAGGUUTT against WARS2, the median seed-adjusted z-score was 0.21 (inactive).

On to GAUGCGAUUUGAUGAGAUATT against EPS15L1, for which the median seed-adjusted z-score is -0.0511 (inactive).

Turning to CACCAGCGACGGGAUCUUATT against RHOBTB2, the median seed-adjusted z-score is -0.139 (inactive).

Consider CAAAGGAUGUCAUUCGUAATT against CKAP5, for which the median seed-adjusted z-score was -1.87 (active).

With CGAGCAUUCUCUCUUGAAATT against MED24, the median seed-adjusted z-score was -2.3 (active).

As to CCACUAAAGGAUCAACGUATT against PHKB, the median seed-adjusted z-score is -0.142 (inactive).

GGAUUCAACUUUACAAGAATT against BTD: the median seed-adjusted z-score is -0.165 (inactive).

UGGUGUCGCUGGAGAAGUATT against GPX7: the median seed-adjusted z-score was -0.971 (inactive).

Regarding GACAGUAACUUUAAUUCCATT against IDH3A, the median seed-adjusted z-score is 0.137 (inactive).

Consider AAACAAUGGUUUGUGCAAATT against UCRC, for which the median seed-adjusted z-score is -0.93 (inactive).

With AGUCCUCGGUGAUGCGUGATT against LMNB2, the median seed-adjusted z-score is -0.15 (inactive).

In the case of CCACACUGGUGAUAGACCATT against ZNF384, the median seed-adjusted z-score was -0.132 (inactive).

Take GAGUCAGGACAAGAAGAUUTT against PHPT1: the median seed-adjusted z-score is 1.27 (active).

On to GACCCGUUUAUACAACAAATT against MX2, for which the median seed-adjusted z-score was -0.0346 (inactive).

With GGAUGACCAGGGUCUAUAATT against FMO4, the median seed-adjusted z-score was -0.359 (inactive).

GGAUAAUCGACACUCUGGATT against MATN3: the median seed-adjusted z-score is 0.0972 (inactive).

Regarding GAAACCCUAUUACGAUGAATT against SOX30, the median seed-adjusted z-score was -0.167 (inactive).

For the sequence GGCUAUGUGCGGGAGUAUATT against PI4KA, the median seed-adjusted z-score was 0 (inactive).

For the sequence AGAGUGUGCCGGUUACCCATT against CD8B, the median seed-adjusted z-score is 0.174 (inactive).

In the case of GGAACGCAGUCAGAUUUGATT against CA5B, the median seed-adjusted z-score was 0.317 (inactive).

Consider GGCACUCCAUGCUCACUGUTT against AGPAT1, for which the median seed-adjusted z-score is -1.38 (active).

For GUGCCUAAGUCUUUAGUUUTT against IFI35, the median seed-adjusted z-score was 0.105 (inactive).

As for GGCUUAAACUUAGAGUCAATT against MYLIP, the median seed-adjusted z-score was 0.652 (inactive).

Turning to GGAUAAUAAGGAUCUAUUUTT against CPNE3, the median seed-adjusted z-score was 0.109 (inactive).

For the sequence AGAGGUUUGGCAGAAAUACTT against NPFF, the median seed-adjusted z-score is -0.631 (inactive).

The values above are taken from PubChem BioAssay AID1347426 (Functional Genomics Laboratory (NCATS/FGL), 2020).
